# Results taken from PubChem BioAssay (Tox21).
# Values without a mark were called inactive. Inconclusive results are not listed. A call without a number means that no potency is given here. Active and inactive are the calls of the source. Unless noted, calls come from the whole dose curve.
# Experiments:
# [1] = Nuclear factor erythroid 2-related factor 2/antioxidant responsive element (Nrf2/ARE) small molecule agonists: qHTS cell viability counter screen in human keratinocytes (AID 1919968; active = well fitted curve in the direction sought with a large enough effect in the repeat runs; an effect the other way counts as inactive or inconclusive; note: nearly all actives have a fitted effect of over 55% in size; note: potency is the fitted concentration of half-maximal effect)
# Summary of the method: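 After a 5 h attachment period, ARE-reporter keratinocytes were dosed with compounds in DMSO and then cultured 23 h at 37 C. Cell viability came from CellTiter-Fluor signal read after a further 1 h.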
# [2] = Nuclear factor erythroid 2-related factor 2/antioxidant responsive element (Nrf2/ARE) small molecule agonists: luciferase reporter gene qHTS assay in human keratinocytes (AID 1919969); note: nearly all actives have a fitted effect of over 35% in size; note: potency is the fitted concentration of half-maximal effect
# [3] = target: Gonadotropin-releasing hormone receptor (Homo sapiens) (UniProt P30968); assay: Human gonadotropin-releasing hormone receptor (GnRHR) small molecule agonists, calcium flux assay in GnRHR-HEK293 cells (AID 1920063); note: nearly all actives have a fitted effect of over 35% in size
# Chain of Gonadotropin-releasing hormone receptor (Homo sapiens) (P30968 whole entry, looked up): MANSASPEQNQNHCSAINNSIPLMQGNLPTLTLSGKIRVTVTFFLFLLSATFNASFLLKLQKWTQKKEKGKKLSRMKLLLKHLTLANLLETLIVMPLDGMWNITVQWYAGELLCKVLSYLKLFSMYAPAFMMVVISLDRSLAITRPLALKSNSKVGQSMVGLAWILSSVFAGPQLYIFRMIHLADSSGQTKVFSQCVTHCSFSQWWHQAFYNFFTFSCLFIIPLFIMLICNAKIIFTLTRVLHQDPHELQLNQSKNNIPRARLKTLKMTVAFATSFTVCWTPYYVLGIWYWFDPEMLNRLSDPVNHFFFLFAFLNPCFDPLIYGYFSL
# Summary of the method: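 We seeded human GnRHR-expressing HEK293 cells for 18 hours, loaded them with calcium dye for an hour at 37 C, added test compounds, and recorded fluorescence intensity kinetically for three minutes.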
# [4] = target: KiSS-1 receptor (Homo sapiens) (UniProt Q969F8); assay: Human kisspeptin (KISS1R) small molecule agonists, calcium flux assay in KISS1R-HEK293 cells (AID 1920064; active = well fitted curve in the direction sought with a large enough effect in the repeat runs; an effect the other way counts as inactive or inconclusive)
# Chain of KiSS-1 receptor (Homo sapiens) (Q969F8 whole entry, looked up): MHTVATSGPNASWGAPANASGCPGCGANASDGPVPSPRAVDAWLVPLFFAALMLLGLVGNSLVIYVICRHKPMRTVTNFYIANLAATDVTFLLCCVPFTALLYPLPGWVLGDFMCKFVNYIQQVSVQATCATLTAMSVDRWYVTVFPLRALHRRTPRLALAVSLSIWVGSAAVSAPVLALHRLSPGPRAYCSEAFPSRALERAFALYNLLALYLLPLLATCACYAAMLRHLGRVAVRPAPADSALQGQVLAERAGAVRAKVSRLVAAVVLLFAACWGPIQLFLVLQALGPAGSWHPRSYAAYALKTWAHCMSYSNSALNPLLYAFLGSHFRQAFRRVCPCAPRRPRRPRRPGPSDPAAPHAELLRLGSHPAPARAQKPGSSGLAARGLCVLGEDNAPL
# Summary of the method: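 Kinetic calcium assay, 1 s sampling over 3 min at Ex/Em 480/540, in HEK293 cells engineered with human KISS1R; compounds delivered in DMSO after 1 h dye loading.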
# [5] = G protein-coupled receptor (GPCR) small molecule agonists, calcium flux assay: HEK293 wild type cell line counter screen (AID 1920065)
# Summary of the method: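 Calcium-sensitive dye, loaded 1 h at 37 C into cells cultured 18 h, reports compound-evoked calcium release as fluorescence (Ex/Em 480/540), measured over 3 min. Agonist mode; 15-point titrations, triplicate.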
# [6] = p53 small molecule agonists, cell-based qHTS assay with human liver microsomes (AID 1963577);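 note: p53 response element beta-lactamase reporter cells with liver microsomes plus NADPH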
# Summary of the method: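 Metabolically competent format: test substances, human liver microsomes and NADPH (both 0.5 mg/mL final) incubated with p53RE-bla cells 16 h at 37 C. Beta-lactamase reporter signal then quantified by fluorescence.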
# [7] = p53 small molecule agonists, cell-based qHTS assay with rat liver microsomes (AID 1963578)
# Summary of the method: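 Each plate received p53RE-bla cells, then compound, then rat liver microsomes and NADPH (both 0.5 mg/mL final). Plates were held 16 h at 37 C, and beta-lactamase activity was detected with LiveBLAzer over 2 h.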
# [8] = p53 small molecule agonists, cell-based qHTS assay with human liver microsomes: qHTS cell viability counter screen (AID 1963579); note: nearly all actives have a fitted effect of over 45% in size
# Summary of the method: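 Tox21 library compounds, delivered from DMSO stocks, were tested on p53RE-bla cells together with 0.5 mg/mL human liver microsomes and 0.5 mg/mL NADPH (final) over 16 h at 37 C; CellTiter-Glo luminescence served as the cytotoxicity measure.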
# [9] = p53 small molecule agonists, cell-based qHTS assay with rat liver microsomes: qHTS cell viability counter screen (AID 1963580); note: nearly all actives have a fitted effect of over 45% in size
# Summary of the method: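 In HCT-116 cells carrying a p53 response element-bla reporter, compounds were metabolically activated in situ by rat liver microsomes with NADPH over 16 h. Cell ATP content then served as the cytotoxicity measure.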
# [10] = p53 small molecule agonists, cell-based qHTS assay: qHTS cell viability counter screen (AID 1963581); note: nearly all actives have a fitted effect of over 45% in size
# Summary of the method: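 Following 5 h attachment, HCT-116 p53RE-bla cells took up compound for 16 h at 37 C; the reporter was read with B/G FRET substrate (2 h RT), and viability then via CellTiter-Glo ATP luminescence.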
# [11] = target: 5-hydroxytryptamine receptor 2A (Homo sapiens) (UniProt P28223); assay: 5-hydroxytryptamine receptor 2A (HTR2A) small molecule antagonists, cell-based qHTS assay (AID 1963586); note: nearly all actives have a fitted effect of over 45% in size
# Chain of 5-hydroxytryptamine receptor 2A (Homo sapiens) (P28223 whole entry, looked up): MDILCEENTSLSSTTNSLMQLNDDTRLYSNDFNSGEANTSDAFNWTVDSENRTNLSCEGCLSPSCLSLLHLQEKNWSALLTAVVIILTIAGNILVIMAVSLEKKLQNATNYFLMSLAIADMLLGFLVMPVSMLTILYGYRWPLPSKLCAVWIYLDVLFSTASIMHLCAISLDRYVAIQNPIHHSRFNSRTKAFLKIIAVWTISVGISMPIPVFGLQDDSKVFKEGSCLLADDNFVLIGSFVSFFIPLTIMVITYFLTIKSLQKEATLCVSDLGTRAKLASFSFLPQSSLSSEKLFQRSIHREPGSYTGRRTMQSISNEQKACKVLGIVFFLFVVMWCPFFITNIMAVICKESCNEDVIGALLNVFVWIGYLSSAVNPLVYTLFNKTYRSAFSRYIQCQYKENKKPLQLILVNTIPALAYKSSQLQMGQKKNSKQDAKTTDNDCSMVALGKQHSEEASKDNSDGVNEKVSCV
# Summary of the method: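 Antagonist-mode intracellular calcium assay: DOI (4 nM) added after 5 min compound pre-incubation at room temperature to dye-loaded HTR2A-CHO cells. Fluorescence followed for 3 min, sampled every second.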
# [12] = target: 5-hydroxytryptamine receptor 2A (Homo sapiens) (UniProt P28223); assay: 5-hydroxytryptamine receptor 2A (HTR2A) small molecule agonists, cell-based qHTS assay (AID 1963587); note: nearly all actives have a fitted effect of over 30% in size; note: potency is the fitted concentration of half-maximal effect
# Summary of the method: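 HTR2A-CHO cells, plated 18 h at 37 C/5% CO2, dye-loaded 1 h at 37 C; compounds in DMSO added by pin tool (agonist mode). Intracellular calcium flux read as kinetic fluorescence on FDSS over 2 min at 1 s intervals.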
# [13] = target: Muscarinic acetylcholine receptor M1 (Homo sapiens) (UniProt P11229); assay: Cholinergic receptor muscarinic 1 (CHRM1) small molecule antagonists, cell-based qHTS assay (AID 1963588); note: nearly all actives have a fitted effect of over 40% in size; note: potency is the fitted concentration of half-maximal effect
# Chain of Muscarinic acetylcholine receptor M1 (Homo sapiens) (P11229 whole entry, looked up): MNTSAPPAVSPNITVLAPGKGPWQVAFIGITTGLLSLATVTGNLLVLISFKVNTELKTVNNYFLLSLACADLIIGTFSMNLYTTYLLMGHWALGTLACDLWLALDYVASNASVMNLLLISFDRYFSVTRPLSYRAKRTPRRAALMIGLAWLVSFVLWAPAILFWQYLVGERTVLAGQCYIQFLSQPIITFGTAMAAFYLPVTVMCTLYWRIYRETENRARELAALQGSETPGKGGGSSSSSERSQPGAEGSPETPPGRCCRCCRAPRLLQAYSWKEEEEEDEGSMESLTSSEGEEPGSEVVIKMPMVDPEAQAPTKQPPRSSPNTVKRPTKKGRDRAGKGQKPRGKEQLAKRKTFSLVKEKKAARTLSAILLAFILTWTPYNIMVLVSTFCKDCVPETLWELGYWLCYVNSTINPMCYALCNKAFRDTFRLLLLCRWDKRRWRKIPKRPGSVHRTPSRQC
# Summary of the method: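 CHRM1-CHO calcium-flux assay, antagonist mode. Cells were seeded 18 h, dye-loaded 1 h at 37 C and given compound for 5 min at RT, then acetylcholine was added at 50nM. FDSS fluorescence was read 3 min; 15 concentrations, three runs.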
# [14] = target: Muscarinic acetylcholine receptor M1 (Homo sapiens) (UniProt P11229); assay: Cholinergic receptor muscarinic 1 (CHRM1) small molecule agonists, cell-based qHTS assay (AID 1963589); note: nearly all actives have a fitted effect of over 35% in size
# Summary of the method: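 Measures agonist-induced intracellular calcium rise. Stable human CHRM1 CHO line, 1 h dye load at 37 C, compounds from DMSO, kinetic fluorescence read.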
# [15] = cAMP Responsive Elements (CRE) small molecule agonists, cell-based qHTS assay (AID 1963590)
# Summary of the method: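 A CRE-responsive beta-lactamase reporter in HEK 293T cells was used. Treatment ran 3 h at 37 C; detection used LiveBLAzer B/G FRET substrate for 2 h at room temperature.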
# [16] = target: D(2) dopamine receptor (Homo sapiens) (UniProt P14416); assay: Dopamine D2 receptor (DRD2) small molecule agonists, cell-based qHTS assay (AID 1963594); note: nearly all actives have a fitted effect of over 35% in size
# Chain of D(2) dopamine receptor (Homo sapiens) (P14416 whole entry, looked up): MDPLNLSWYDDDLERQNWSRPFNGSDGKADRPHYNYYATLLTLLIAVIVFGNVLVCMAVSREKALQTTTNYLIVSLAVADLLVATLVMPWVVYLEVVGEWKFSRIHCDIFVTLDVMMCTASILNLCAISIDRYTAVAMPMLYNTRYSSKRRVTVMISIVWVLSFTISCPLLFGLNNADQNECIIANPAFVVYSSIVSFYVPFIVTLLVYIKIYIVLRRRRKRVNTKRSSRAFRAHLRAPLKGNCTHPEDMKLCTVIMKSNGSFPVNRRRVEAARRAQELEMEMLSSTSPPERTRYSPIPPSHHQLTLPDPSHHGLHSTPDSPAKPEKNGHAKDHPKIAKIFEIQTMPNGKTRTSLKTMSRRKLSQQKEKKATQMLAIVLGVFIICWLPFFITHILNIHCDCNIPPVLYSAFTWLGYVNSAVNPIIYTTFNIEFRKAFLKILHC
# Summary of the method: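 HEK293 cells stably expressing DRD2 were cultured 24 h at 37 C, then given Ro20-1724 (0.1 mM final) and compounds for 10 min at room temperature. NKH477 (200nM) was then added for 30 min. cAMP was read by HTRF.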
# [17] = target: D(2) dopamine receptor (Homo sapiens) (UniProt P14416); assay: Dopamine D2 receptor (DRD2) small molecule antagonists, cell-based qHTS assay (AID 1963595; active = well fitted inhibition curve with a large enough effect in the signal ratio in the repeat runs, with a control signal flat; the % refers to the signal ratio)
# Summary of the method: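 Antagonism was scored as restored cAMP in HEK293-DRD2 cells. These cells were stimulated with 200 nM NKH477 and 12 nM quinpirole for 30 min at room temperature, in the presence of 0.1 mM Ro20-1724.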
# [18] = p53 small molecule agonists, cell-based qHTS assay (AID 1963582; active = well fitted activation curve with a large enough effect in the signal ratio in the repeat runs, not every such curve was filed as active; the % refers to the signal ratio)
# Summary of the method: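 In this cell-based concentration-response screen, a p53 response element drives beta-lactamase; cells received DMSO-borne compounds after 5 h culture and were incubated a further 16 h before FRET substrate development.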
# [19] = cAMP Responsive Elements (CRE) small molecule antagonists, cell-based qHTS assay (AID 1963591; active = well fitted inhibition curve with a large enough effect in the signal ratio in the repeat runs, not every such curve was filed as active; the % refers to the signal ratio)
# Summary of the method: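 HEK293T cells carrying a CRE-driven beta-lactamase reporter receive compound and NKH477 (0.25 uM final) for 3 h. Fluorescence from LiveBLAzer B/G FRET substrate is read after 2 h at room temperature.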
# [20] = target: Beta-2 adrenergic receptor (Homo sapiens) (UniProt P07550); assay: Adrenergic beta2 receptor (ADRB2) small molecule antagonists, cell-based qHTS assay (AID 1963592); note: series mostly up to about 92 µM; nearly all actives have a fitted effect of over 50% in size
# Chain of Beta-2 adrenergic receptor (Homo sapiens) (P07550 whole entry, looked up): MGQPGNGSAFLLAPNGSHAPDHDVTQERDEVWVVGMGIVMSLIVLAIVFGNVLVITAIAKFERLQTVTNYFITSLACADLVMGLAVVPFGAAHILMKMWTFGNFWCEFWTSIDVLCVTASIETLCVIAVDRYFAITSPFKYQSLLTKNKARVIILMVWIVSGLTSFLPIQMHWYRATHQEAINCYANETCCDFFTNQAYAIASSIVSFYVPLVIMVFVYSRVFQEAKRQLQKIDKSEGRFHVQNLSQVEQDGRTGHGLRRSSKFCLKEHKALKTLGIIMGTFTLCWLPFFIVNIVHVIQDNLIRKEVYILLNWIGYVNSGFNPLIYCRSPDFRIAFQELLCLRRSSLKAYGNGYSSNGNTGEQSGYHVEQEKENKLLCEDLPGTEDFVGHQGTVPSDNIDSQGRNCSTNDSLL
# Summary of the method: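 Cells (CHO, stable ADRB2 overexpression) incubated 18-20hr at 37C; compounds added from DMSO; agonist mix (1nM isoproterenol, 100uM IBMX, 25uM Ro-20-1724) added; 0.5hr RT; d2-cAMP and anti-cAMP-cryptate added; 1hr RT; 665/615 nm read.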
Compound,Potency [1],Potency [2],Potency [3],Potency [4],Potency [5],Potency [6],Potency [7],Potency [8],Potency [9],Potency [10],Potency [11],Potency [12],Potency [13],Potency [14],Potency [15],Potency [16],Potency [17],Potency [18],Potency [19],Potency [20]
Cc1cccc(Cc2cnc[nH]2)c1C,inactive,inactive,inactive,inactive,inactive,inactive,inactive,inactive,inactive,inactive,inactive,inactive,inactive,inactive,inactive,inactive,inactive,,,
O=C(N/N=C/c1ccc([N+](=O)[O-])o1)c1cc([N+](=O)[O-])cc([N+](=O)[O-])c1O,inactive,29.8 µM (active),inactive,inactive,inactive,inactive,inactive,inactive,inactive,inactive,,,,,,inactive,,inactive,inactive,inactive
CC(C)[N+](=O)[O-],inactive,inactive,inactive,inactive,inactive,inactive,inactive,inactive,inactive,inactive,,inactive,inactive,inactive,inactive,inactive,inactive,,inactive,inactive
CCc1ccc(C(=O)NN(C(=O)c2cc(C)cc(C)c2)C(C)(C)C)cc1,inactive,inactive,inactive,inactive,inactive,inactive,inactive,inactive,inactive,inactive,inactive,inactive,2.98 µM (active),inactive,,inactive,inactive,,,inactive
CO/N=C(/C(=O)OC)c1ccccc1COc1ccccc1C,inactive,inactive,inactive,inactive,inactive,inactive,inactive,inactive,inactive,inactive,inactive,inactive,inactive,inactive,,,inactive,,,inactive
COc1ccc(C(=O)N2CCCC2=O)cc1,inactive,inactive,inactive,inactive,inactive,inactive,inactive,inactive,inactive,inactive,,,,,inactive,inactive,inactive,inactive,,inactive
O=C1C(Cl)C(CCl)CN1c1cccc(C(F)(F)F)c1 (stereo not drawn),inactive,inactive,inactive,inactive,inactive,inactive,inactive,inactive,inactive,inactive,inactive,inactive,inactive,inactive,,inactive,inactive,,,
CCC(C)(NC(=O)c1cc(Cl)c(C)c(Cl)c1)C(=O)CCl (stereo not drawn),24.5 µM (active),1.54 µM (active),inactive,inactive,inactive,inactive,inactive,inactive,inactive,inactive,,49.3 µM (active),inactive,inactive,,inactive,,,,inactive
